This note sets out measurements from ChEMBL document CHEMBL1961873, “Compounds: GSK PKIS; Assays: Nanosyn kinase panel” (2012).

Assay [1] deals with Mitogen-activated protein kinase kinase kinase kinase 4 (Homo sapiens) (UniProt O95819). As to conditions: at 1 µM.
Assay [2] addresses Dual specificity mitogen-activated protein kinase kinase 1 (Homo sapiens) (UniProt Q02750). As to conditions: at 0.1 µM.
The target is the same in assay [3]. As to conditions: at 1 µM.
For assay [4], the target named is Misshapen-like kinase 1 (Homo sapiens) (UniProt Q8N4C8). The conditions noted are these: at 0.1 µM.
Sequence of Misshapen-like kinase 1 (Homo sapiens) (Q8N4C8 whole entry, looked up): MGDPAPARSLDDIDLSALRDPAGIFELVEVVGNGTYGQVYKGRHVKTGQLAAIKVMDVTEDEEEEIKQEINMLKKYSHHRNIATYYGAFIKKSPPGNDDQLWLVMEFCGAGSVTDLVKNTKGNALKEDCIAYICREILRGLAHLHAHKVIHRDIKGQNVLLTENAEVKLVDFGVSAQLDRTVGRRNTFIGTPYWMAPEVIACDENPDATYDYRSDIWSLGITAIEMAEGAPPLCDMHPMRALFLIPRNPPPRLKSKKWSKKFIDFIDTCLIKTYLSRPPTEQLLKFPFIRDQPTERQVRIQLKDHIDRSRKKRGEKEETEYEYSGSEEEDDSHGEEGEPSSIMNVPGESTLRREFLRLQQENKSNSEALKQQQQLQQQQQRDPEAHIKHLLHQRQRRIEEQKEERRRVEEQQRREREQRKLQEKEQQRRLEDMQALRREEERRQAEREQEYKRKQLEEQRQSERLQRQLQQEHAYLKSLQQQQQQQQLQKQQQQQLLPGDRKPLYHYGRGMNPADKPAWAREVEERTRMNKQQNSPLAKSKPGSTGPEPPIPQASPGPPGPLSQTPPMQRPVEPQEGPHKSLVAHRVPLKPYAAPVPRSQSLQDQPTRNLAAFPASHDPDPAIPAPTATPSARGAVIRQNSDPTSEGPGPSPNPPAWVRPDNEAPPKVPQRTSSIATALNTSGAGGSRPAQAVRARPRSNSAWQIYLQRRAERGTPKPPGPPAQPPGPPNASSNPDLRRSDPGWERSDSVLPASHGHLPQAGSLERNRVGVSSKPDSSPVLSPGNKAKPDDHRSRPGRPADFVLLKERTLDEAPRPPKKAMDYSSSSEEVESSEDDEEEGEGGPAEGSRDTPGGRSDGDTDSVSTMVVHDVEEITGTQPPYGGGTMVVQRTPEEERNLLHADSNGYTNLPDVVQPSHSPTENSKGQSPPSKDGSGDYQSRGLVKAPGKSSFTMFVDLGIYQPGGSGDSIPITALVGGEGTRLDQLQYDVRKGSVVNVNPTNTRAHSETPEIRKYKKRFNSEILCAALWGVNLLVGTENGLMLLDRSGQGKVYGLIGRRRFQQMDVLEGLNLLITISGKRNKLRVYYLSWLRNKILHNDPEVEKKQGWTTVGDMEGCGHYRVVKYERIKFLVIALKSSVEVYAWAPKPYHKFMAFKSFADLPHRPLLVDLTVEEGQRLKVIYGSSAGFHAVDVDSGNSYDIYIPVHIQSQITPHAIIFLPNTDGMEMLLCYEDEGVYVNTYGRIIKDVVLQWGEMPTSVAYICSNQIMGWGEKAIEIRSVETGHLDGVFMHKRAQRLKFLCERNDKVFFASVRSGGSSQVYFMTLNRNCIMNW
Assay [5] has the same target. The conditions noted are these: at 1 µM.
Assay [6] has as its target T1, Serine/threonine-protein kinase 4 (Homo sapiens) (UniProt Q13043).
T1 sequence (whole entry): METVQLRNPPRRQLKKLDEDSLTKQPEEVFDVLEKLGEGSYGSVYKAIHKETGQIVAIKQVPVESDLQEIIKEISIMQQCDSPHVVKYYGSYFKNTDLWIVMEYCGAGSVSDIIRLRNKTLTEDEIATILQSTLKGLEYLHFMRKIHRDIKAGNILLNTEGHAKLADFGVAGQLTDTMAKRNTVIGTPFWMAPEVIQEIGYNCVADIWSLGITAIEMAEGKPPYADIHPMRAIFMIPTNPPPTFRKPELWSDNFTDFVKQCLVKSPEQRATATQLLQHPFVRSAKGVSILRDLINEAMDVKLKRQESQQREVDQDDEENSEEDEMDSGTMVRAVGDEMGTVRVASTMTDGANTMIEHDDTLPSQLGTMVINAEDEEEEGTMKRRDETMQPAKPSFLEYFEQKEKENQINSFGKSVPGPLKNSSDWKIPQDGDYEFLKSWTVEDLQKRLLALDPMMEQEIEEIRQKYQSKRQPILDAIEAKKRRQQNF
The conditions noted are these: at 0.1 µM.

For assay [7], the target named is T1, Serine/threonine-protein kinase 4 (Homo sapiens). The conditions noted are these: at 1 µM.
Assay [8] addresses T2, Serine/threonine-protein kinase 3 (Homo sapiens) (UniProt Q13188).
T2 sequence (whole entry): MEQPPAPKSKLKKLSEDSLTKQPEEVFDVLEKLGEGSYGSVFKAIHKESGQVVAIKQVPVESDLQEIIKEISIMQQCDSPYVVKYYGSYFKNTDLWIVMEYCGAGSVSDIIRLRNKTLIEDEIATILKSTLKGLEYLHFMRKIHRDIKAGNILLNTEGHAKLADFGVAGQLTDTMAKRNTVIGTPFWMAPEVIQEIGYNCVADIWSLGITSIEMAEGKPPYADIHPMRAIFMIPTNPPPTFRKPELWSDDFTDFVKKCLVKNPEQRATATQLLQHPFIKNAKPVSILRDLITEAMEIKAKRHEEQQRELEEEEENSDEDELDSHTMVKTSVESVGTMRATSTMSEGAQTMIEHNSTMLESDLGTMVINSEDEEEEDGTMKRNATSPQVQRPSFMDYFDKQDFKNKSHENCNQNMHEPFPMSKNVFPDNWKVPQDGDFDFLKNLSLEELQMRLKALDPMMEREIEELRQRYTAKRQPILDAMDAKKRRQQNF
As to conditions: at 0.1 µM.

Assay [9] has as its target T2, Serine/threonine-protein kinase 3 (Homo sapiens). The conditions noted are these: at 1 µM.
Assay [10] concerns the target Serine/threonine-protein kinase 26 (Homo sapiens) (UniProt Q9P289). The conditions noted are these: at 0.1 µM.

Sequence of Dual specificity mitogen-activated protein kinase kinase 1 (Homo sapiens) (Q02750 whole entry): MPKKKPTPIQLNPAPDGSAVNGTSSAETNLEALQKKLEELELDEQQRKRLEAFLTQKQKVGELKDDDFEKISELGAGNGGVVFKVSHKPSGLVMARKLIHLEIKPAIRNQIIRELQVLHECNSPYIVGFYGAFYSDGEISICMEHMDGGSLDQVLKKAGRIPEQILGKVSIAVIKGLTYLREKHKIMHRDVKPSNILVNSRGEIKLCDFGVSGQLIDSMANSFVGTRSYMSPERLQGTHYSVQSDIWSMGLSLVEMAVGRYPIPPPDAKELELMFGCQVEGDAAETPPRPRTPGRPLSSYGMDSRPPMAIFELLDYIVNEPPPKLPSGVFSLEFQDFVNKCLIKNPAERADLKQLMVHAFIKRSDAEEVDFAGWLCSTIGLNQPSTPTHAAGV
Sequence of Mitogen-activated protein kinase kinase kinase kinase 4 (Homo sapiens) (O95819 2-1239 limits assumed): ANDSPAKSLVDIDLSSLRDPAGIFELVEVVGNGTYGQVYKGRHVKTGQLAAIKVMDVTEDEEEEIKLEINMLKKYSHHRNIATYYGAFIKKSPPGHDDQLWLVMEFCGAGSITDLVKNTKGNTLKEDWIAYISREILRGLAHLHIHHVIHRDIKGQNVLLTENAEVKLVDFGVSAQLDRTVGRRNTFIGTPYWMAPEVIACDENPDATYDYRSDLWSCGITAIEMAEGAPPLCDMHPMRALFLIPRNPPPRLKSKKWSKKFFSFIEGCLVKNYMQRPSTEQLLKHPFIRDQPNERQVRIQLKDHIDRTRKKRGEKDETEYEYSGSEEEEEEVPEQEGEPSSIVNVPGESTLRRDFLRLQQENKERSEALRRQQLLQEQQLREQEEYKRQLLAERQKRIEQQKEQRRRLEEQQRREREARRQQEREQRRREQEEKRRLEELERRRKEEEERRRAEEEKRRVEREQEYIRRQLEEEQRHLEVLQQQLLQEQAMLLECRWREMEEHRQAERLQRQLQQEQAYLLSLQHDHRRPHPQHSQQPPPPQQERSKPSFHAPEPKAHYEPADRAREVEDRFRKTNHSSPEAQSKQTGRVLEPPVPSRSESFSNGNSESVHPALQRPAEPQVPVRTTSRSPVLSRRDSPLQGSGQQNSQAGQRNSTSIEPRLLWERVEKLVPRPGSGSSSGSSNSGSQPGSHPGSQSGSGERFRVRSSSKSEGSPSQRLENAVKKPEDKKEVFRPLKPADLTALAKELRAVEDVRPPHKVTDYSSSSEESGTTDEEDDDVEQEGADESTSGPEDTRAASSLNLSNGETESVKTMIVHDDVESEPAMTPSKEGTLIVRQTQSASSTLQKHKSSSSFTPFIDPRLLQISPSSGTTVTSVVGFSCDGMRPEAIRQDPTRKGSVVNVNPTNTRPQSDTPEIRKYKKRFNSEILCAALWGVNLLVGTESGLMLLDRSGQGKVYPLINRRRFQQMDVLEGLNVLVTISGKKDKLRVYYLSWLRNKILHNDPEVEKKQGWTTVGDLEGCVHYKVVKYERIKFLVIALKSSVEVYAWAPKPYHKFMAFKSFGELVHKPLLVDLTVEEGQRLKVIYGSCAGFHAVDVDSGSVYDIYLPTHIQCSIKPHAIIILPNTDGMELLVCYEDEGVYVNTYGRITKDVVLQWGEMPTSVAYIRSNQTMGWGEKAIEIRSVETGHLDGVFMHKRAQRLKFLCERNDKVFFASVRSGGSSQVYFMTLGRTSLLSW
Sequence of Serine/threonine-protein kinase 26 (Homo sapiens) (Q9P289 2-416 limits assumed): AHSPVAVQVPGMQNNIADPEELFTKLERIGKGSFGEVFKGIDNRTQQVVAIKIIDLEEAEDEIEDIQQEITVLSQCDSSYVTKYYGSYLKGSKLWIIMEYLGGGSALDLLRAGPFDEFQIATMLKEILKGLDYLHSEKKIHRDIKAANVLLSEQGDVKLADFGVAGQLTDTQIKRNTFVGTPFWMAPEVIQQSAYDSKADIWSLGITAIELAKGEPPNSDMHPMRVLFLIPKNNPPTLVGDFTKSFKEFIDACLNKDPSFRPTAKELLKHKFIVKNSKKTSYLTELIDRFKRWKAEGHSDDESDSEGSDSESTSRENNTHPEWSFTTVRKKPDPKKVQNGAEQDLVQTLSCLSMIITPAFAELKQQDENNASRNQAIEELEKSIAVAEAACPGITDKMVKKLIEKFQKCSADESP

A word on the inhibition: it is the change of the read-out against control, counted positive when it falls. Take `Nc1nccc(-c2c(-c3ccc(F)cc3)ncn2C2CCC(O)CC2)n1` (stereo not drawn): the inhibition in [1] is 72.8%; in assay [2], -3.17%; in [3] it was -3.2%; in assay [4], 6.81%; in [5], 62.4%; in assay [6], 0.86%. The inhibition in assay [7] was 22%; in assay [8], -0.05%; in assay [9], 14.6%; in [10], 0.75%.

With `CCc1nccc2c1nc(-c1nonc1N)n2CC`, the inhibition in [1] is 6.31%; in [2], 1.12%; in [3], 1.54%; in assay [4], 3.5%; in assay [5], 3.84%; in assay [6], -1.14%. For the same compound, the inhibition in assay [7] was -0.39%; in [10], -1.4%.

As for `NCc1ccc(-n2c(-c3nonc3N)nc3cnccc32)cc1`, the inhibition in [1] is 20.3%; in assay [2] it was 8.09%; in assay [3], 8.5%; in [4] it was 11.2%; in assay [5], 16.3%; in assay [6], 9.89%. Further, the inhibition in assay [7] turned out to be 19.6%; in [8] it was 10.2%; in [9], 13.1%; in assay [10] it was 0.95%.

`NS(=O)(=O)c1ccc(Nc2cc(-c3ccc(O)c(F)c3)n[nH]2)cc1`: the inhibition is 76.2% in assay [1]; -2.69% in assay [2]; -3.65% in assay [3]; 11.6% in assay [4]; 65.7% in assay [5]; -1.34% in assay [6]. For the same compound, the inhibition in assay [7] was 12.6%; in assay [8] it was -1.84%; in assay [9], 9.64%; in assay [10], 0.95%.

In the case of `COc1cc(Nc2ncc(-c3ccccc3)o2)cc(OC)c1OC`, the inhibition in [1] is 26.4%; in assay [2], -0.87%; in assay [3] it was 0.69%; in [4], 0.26%; in [5], 17.3%; in assay [6] it was -2.33%. Moreover, the inhibition is 0% in assay [7], -4.02% in assay [8], -1.87% in [9] and -0.19% in [10].

On to `O=C(Nc1n[nH]c2cc(-c3cc(F)ccc3F)ccc12)C1CC1`, for which the inhibition came out at 58.7% in [1]; 4.62% in [2]; 4.19% in assay [3]; 11.6% in assay [4]; 45.7% in assay [5]; 1.85% in assay [6]. Further, the inhibition was 4.03% in assay [7], 2.46% in assay [8], 3.81% in [9] and -1.29% in assay [10].

On to `COc1ccc(C2=C(N3CCc4ccccc43)C(=O)NC2=O)cc1`, for which the inhibition in assay [1] is 12.6%; in [2], 5.11%; in [3], 4.03%; in assay [4], 7.89%; in assay [5], 11%; in [6], 7.03%. The inhibition in assay [7] is 7.64%; in assay [8] it was 6.94%; in assay [9] it was 6.17%; in assay [10], -0.57%.

In the case of `O=C1Nc2ccc(I)cc2C1=Cc1cc(Br)c(O)c(Br)c1`, the inhibition in assay [1] came out at 83.7%; in assay [2] it was 3.38%; in assay [3], 3.62%; in assay [4] it was 18.9%; in assay [5] it was 73.2%; in assay [6], 3.39%. The inhibition worked out at 17.2% in assay [7], 3.5% in [8], 19.5% in assay [9] and 0.13% in assay [10].

As to `NS(=O)(=O)c1ccc(N/N=C2\C(=O)Nc3ccc(-c4cnco4)cc32)cc1`, the inhibition amounted to 77.6% in assay [1]; 2.18% in assay [2]; 5.31% in assay [3]; 51.6% in assay [4]; 75.8% in assay [5]; 43.8% in assay [6]. The inhibition was determined as 76.8% in [7], 33.4% in assay [8], 73.2% in [9] and 0.61% in [10].

As to `COc1cccc(/C=N/Nc2ncnc3c2cnn3-c2cccc(OC)c2)c1`, the inhibition in assay [1] stood at 10.8%; in assay [2] it was 3.68%; in [3] it was 2.66%; in assay [4], 5.65%; in [5], 10.9%; in assay [6] it was 2.42%. Further, the inhibition in [7] was 3.52%; in assay [8], 3.29%; in [9] it was 3.95%; in assay [10] it was -3.41%.

Consider `O=C1NC(=O)C(c2cccc(Cl)c2)=C1Nc1ccc(Cl)c(C(=O)O)c1`, for which the inhibition is 8.37% in assay [1]; 5.3% in assay [2]; 2.84% in [3]; 4.74% in assay [4]; 7.9% in assay [5]; 5.13% in assay [6]. Moreover, the inhibition in [7] is 7.28%; in assay [8] it was 6.05%; in assay [9] it was 9.28%; in [10], 0.55%.

With `CCS(=O)(=O)c1ccc(OC)c(Nc2ncc(-c3cccc(-c4ccccc4F)c3)o2)c1`, the inhibition in [1] was 7.49%; in assay [2], -1.1%; in assay [3], -0.23%; in assay [4], 1.27%; in assay [5], 6.72%; in assay [6], -0.24%. Moreover, the inhibition in assay [7] is 0.6%; in assay [8], 0.7%; in [9] it was -0.3%; in [10] it was 0.48%.

In the case of `CCN(CC)Cc1ccc(Nc2nccc(-c3cnn4ncccc34)n2)cc1`, the inhibition in [1] worked out at 20.4%; in assay [2] it was 3.09%; in [3], 13.1%; in assay [4], 5.68%; in [5], 17%; in assay [6], 1.35%. Further, the inhibition is 15.9% in [7], 5.43% in assay [8], 9.79% in [9] and -1.89% in assay [10].

On to `Fc1ccc(-c2ncn(C3CCNCC3)c2-c2ccnc(Oc3ccc(F)c(F)c3)n2)cc1`, for which the inhibition in [1] is 10.9%; in assay [2], 3.03%; in assay [3] it was 3.8%; in [4] it was 8.56%; in assay [5], 12%; in assay [6], 7.1%. Moreover, the inhibition came to 7.9% in [7], 10.2% in assay [8], 9.55% in assay [9] and 1.93% in [10].

For `COc1cc(Nc2ncc3c(C)nc(-c4cccc(Oc5ccccc5)c4)n3n2)cc(OC)c1OC`, the inhibition turned out to be 5.36% in assay [1]; 2.88% in assay [2]; 9.12% in assay [3]; 1.96% in assay [4]; 2.84% in assay [5]; 5.41% in assay [6]. Besides, the inhibition was 6.48% in [7], 5.14% in [8], 4.82% in assay [9] and -0.33% in [10].

On to `COc1ccc2ncn(-c3cc(O[C@H](C)c4ccccc4Cl)c(C(N)=O)s3)c2c1`, for which the inhibition worked out at 5.82% in assay [1]; 2.51% in assay [2]; 2.76% in assay [3]; 5.84% in [4]; 5.42% in [5]; 3.89% in assay [6]. The inhibition is 13% in [7], 6.32% in assay [8], 13.2% in assay [9] and -2.67% in assay [10].

With `c1ccc(Oc2ccc(Nc3ncc(-c4ccccc4)o3)cc2)cc1`, the inhibition in assay [1] stood at 6.86%; in assay [2], 0.88%; in assay [3], 1.76%; in assay [4] it was 3.49%; in assay [5], 7.84%; in assay [6], 1.03%. Besides, the inhibition in assay [7] is 1.83%; in assay [8], 0.33%; in assay [9], 0.37%; in assay [10], -1.17%.
